Screening results from PubChem.
A selection: hits, their analogues and other compounds. The true share with any hit is near 4%.
Autofluor counter – flagged as autofluorescent in microsphere protease counterscreen. compound autofluorescence counterscreen, microsphere flow cytometry; hits give high values. fluorescence intensity (test concentration not listed). 3.1% of 360,000 active. AID 624483; in the data active = fluorescence intensity above about 16000; inconclusive = no clear call, values can overlap the other calls
MazEF act – activators of E. coli MazEF toxin-antitoxin RNase, primary screen, biochemical, fluorescence, uHTS; Endoribonuclease toxin MazF (Escherichia coli (strain K12)), P0AE70; FAM/BHQ RNA-DNA oligo cleavage fluorescence, 5 h; activation, % at 20 µM; 0.32% of 350,000 active; in the data active = activation above about 50%
Target sequence (P0AE70 whole entry, looked up): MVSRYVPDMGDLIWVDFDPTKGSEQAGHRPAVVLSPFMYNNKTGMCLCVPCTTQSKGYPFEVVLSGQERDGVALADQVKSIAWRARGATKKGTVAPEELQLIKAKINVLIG
BoNT-F LC inh – BoNT/F light chain protease inhibitors, primary screen, biochemical, flow cytometry, MLPCN library; Botulinum neurotoxin type F light chain protease (Clostridium botulinum); Multiplex microsphere protease cleavage assay; inhibition, % at 10 µM; 0.22% of 360,000 active; AID 588497, 2011; in the data active = inhibition above about 35%, passing the limit was not always enough; inconclusive = no clear call, values can overlap the other calls
DUSP3 inh – VHR1 phosphatase inhibitors, primary screen, biochemical, absorbance, uHTS; Dual specificity protein phosphatase 3 (Homo sapiens), P51452; inhibition, % at 13.3 µM; 0.52% of 290,000 active; recombinant VHR phosphatase, pNPP absorbance; AID 1654, 2009; in the data active = inhibition above about 50%
Target sequence (P51452 whole entry, looked up): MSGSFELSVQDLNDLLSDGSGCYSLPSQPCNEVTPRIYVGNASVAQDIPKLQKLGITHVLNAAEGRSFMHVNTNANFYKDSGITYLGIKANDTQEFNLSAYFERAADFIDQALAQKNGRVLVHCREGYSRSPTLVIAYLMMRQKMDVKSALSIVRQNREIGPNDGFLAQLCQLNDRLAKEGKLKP
Anthrax LF inh2 – Bacillus anthracis LF protease inhibitors, primary screen, biochemical, multiplex microsphere, MLPCN library | Lethal factor (Bacillus anthracis), P15917 | multiplex microsphere protease cleavage assay | inhibition, % at 10 µM | 0.12% of 360,000 active
BoNT-A LC inh2 – BoNT/A light chain protease inhibitors, primary screen, biochemical, flow cytometry, MLPCN library. Botulinum neurotoxin type A light chain protease (Clostridium botulinum A str. ATCC 3502). multiplex microsphere protease substrate cleavage. inhibition, % at 10 µM. 0.17% of 360,000 active. AID 588499, 2011
Numbers stand for hits; i = inactive; ? = inconclusive; nt = not tested or not shown. Rule as the data show it, unless noted: active = inhibition above about 30%; inconclusive = no clear call, values can overlap the other calls; inactive = below that.

SMILES | Autofluor counter | MazEF act | BoNT-F LC inh | DUSP3 inh | Anthrax LF inh2 | BoNT-A LC inh2
Cn1c(SCC(=O)OC2CCCCC2)nnc1-c1ccc2c(c1)OCO2 | 21547 | i | i | i | i | i
S=C(NCc1ccccc1)NCc1cccc(CNC(=S)NCc2ccccc2)c1 | i | i | i | i | i | i
Brc1ccc(-c2nn3c(Cc4ccccc4)nnc3s2)o1 | i | i | i | i | i | i
CC1=CC(c2ccccc2)n2nc(N3C(=O)C4CC=CCC4C3=O)nc2N1 (stereo not drawn) | i | i | i | 57 | i | i
COC(=O)C1=C(CSCc2ccccc2)NC(=O)NC1c1cc(C)ccc1C (stereo not drawn) | i | i | i | i | i | i
CCOC(=O)C1C(=O)C=C(/C=C/c2ccccc2)CC1c1ccc(Cl)cc1 (stereo not drawn) | 16539 | i | i | i | i | ?
O=c1c2ccccc2nc(-c2ccco2)n1Cc1ccccc1 | i | i | i | i | i | i
CC/C(=C\C=C\[C@@H]1C=C[C@@H]2CCC[C@H]2[C@@H]1C(=O)c1ccc[nH]1)[C@@H]1O[C@@H]([C@@H](C)C(=O)O)CC[C@@H]1C | nt | i | nt | i | nt | nt
CC(C)CC(=O)c1c[nH]c(C(=O)NCCCn2ccnc2)c1 | 19657 | i | i | i | i | i
COc1nn(CC(=O)N2N=C(C(F)F)CC2(O)C(F)F)cc1[N+](=O)[O-] (stereo not drawn) | 23495 | i | i | i | i | i
CCSc1nc2sc3c(c2c(=O)n1-c1ccccc1)CCN(C(C)C)C3 | i | i | 46 | i | i | 57
CCOC(=O)N1CCN(C(=O)Nc2cccc(Cl)c2)CC1 | 19827 | i | i | i | i | i
Cn1c(C(=O)N2CCCC(C(=O)NCCc3ccccc3)C2)cc2sccc21 (stereo not drawn) | i | i | i | i | i | i
O=C(NCc1ccccc1F)C1CCN(C(=O)Nc2ccc(F)cc2)CC1 | i | i | i | i | i | i
O=C(N/C=N/OCc1cccc(C(F)(F)F)c1)N1OC[C@@H]2COc3ccc4ccccc4c3[C@@H]21 | i | i | i | i | i | i
CC1CCCC(CC(N)=O)CC1 (stereo not drawn) | i | i | i | nt | i | i
CSCCC(N=Cc1c(O)n(-c2ccc(Br)cc2)c(=O)[nH]c1=O)C(=O)OC(C)(C)C (stereo not drawn) | 21352 | i | i | i | i | ?
O=C(CSc1nc(O)cc(=O)n1-c1ccccc1)NCc1ccccc1 | 16693 | i | i | i | i | i
CCCc1cc(N2CCCC(C(=O)Nc3c(OC)cccc3OC)C2)n2ncnc2n1 (stereo not drawn) | i | i | i | i | i | i
O=C(O)c1ccccc1Nc1ccccc1C(=O)O | 17128 | i | i | i | i | ?
CCNS(=O)(=O)c1ccc(CCC(=O)O)cc1 | i | i | i | i | i | i
COc1ccc(Cl)cc1N(CC(=O)NC1CC2CCC1C2)S(=O)(=O)c1ccccc1 (stereo not drawn) | i | i | i | i | i | i
FC(F)(F)c1cccc(NC(=S)NCCc2ccccn2)c1 | 21974 | i | i | i | i | i
CCN(CC)S(=O)(=O)c1ccc(-c2csc(C)n2)s1 | nt | i | nt | i | nt | nt
CCOc1nc(-c2ccccc2Cl)ccc1C#N | 20479 | i | i | i | i | i
SMILES | Autofluor counter | MazEF act | BoNT-F LC inh | DUSP3 inh | Anthrax LF inh2 | BoNT-A LC inh2
Cc1ccc(S(=O)(=O)N(C)c2ccc(C(=O)NCCc3ccccc3)cc2)cc1 | i | i | i | i | i | i
O=C(NCCOCC(F)(F)C(F)F)c1cc(F)c(F)cc1Cl | 20634 | i | i | i | i | i
COc1ccc(CCNC(=O)c2ccc(S(=O)(=O)N(C)c3ccccc3)cc2)cc1OC | i | i | i | 52 | i | i
CC(C)CC(=O)CN1C(=O)C2(OCCO2)c2ccccc21 | 23745 | i | i | i | i | i
CS(=O)(=O)N(CC(=O)NC1CCCCC1)Cc1ccc(Cl)cc1 | 17256 | i | i | i | i | i
O=C(CCCn1c(=S)[nH]c2cc3c(cc2c1=O)OCO3)NC1CC1 | 22975 | i | i | i | i | i
COc1nc(-c2ccccc2)cc(-c2ccc(OC)c(OC)c2)n1 | 19447 | i | i | i | i | i
COc1cc(NC(=O)c2ccccc2)c(OC)cc1NC(=O)Cc1ccc(Br)cc1 | i | 54.6 | ? | i | i | i
O=C(O)c1cc(NCc2ccccc2C(F)(F)F)ccc1N1CCOCC1 | 22050 | i | i | i | i | ?
CN1C(=O)NC(NC(=O)c2cccs2)(C(F)(F)F)C1=O (stereo not drawn) | i | i | i | i | i | i
COc1ccc(Cl)cc1C(=O)Nc1ccc(OCC(=O)N2CCOCC2)cc1 | i | i | i | i | i | i
Cc1ccccc1CS(=O)(=O)Cc1ccc(C(=O)N2CCC3(CC2)OCCO3)o1 | i | i | i | 51 | i | i
CCOC(=O)c1ccc(NC(=O)Cn2nnc(-c3ccc(F)cc3)n2)cc1 | 23033 | i | i | i | i | i
Cc1oc(/N=C/c2ccccc2)c(C#N)c1C | i | i | i | i | i | i
O=C(NC1(C(F)(F)F)C(=O)Nc2c1c(=O)[nH]c(=O)n2Cc1ccccc1)c1ccco1 (stereo not drawn) | 22776 | i | i | i | i | i
O=C(CCN1CCCCC1)Nn1c(=S)[nH]c2ccccc2c1=O | 23257 | i | i | i | i | ?
CCOC(=O)c1ccc(N2N=C(C)/C(=C/C=C/c3ccco3)C2=O)cc1 | 22790 | i | i | i | i | ?
O=C(NCCCn1ccnc1)c1ccc(NS(=O)(=O)c2ccc(Cl)c(Cl)c2)cc1 | i | i | i | nt | i | i
COc1ccc(S(=O)(=O)NCCC(=O)NCc2ccc(F)cc2)cc1 | 19366 | i | i | i | i | i
N=c1ncn(CC(O)CN2CCOCC2)c2nc(N3CCOCC3)[nH]c12 (stereo not drawn) | 22533 | i | i | i | i | i
CCOC(=O)CCNC(=O)N1CCCC(C(=O)c2ccc3c(c2)OCO3)C1 (stereo not drawn) | i | i | i | i | i | i
O=c1[nH]nc(N=Nc2c(O)[nH]c3ccc(F)cc23)c(=O)[nH]1 | i | i | i | nt | i | i
N#Cc1c(N)n[nH]c1CCCN | i | i | i | 51.4 | i | i
COc1cccc(/C(O)=C2/C(=O)C(=O)N(CCN3CCOCC3)C2c2cccs2)c1 (stereo not drawn) | i | i | i | 53 | i | i
CCn1nc(C)c([N+](=O)[O-])c1C(=O)NNC(=O)c1ccccc1Cl | i | i | ? | i | i | ?
Cc1c(NC(=O)c2cnn3cccnc23)c(=O)n(-c2ccccc2)n1C | i | i | i | i | i | i
CC(=O)OCCCn1c(C)[n+](C)c2cc(Cl)c(Cl)cc21 | i | i | i | i | i | i
CC(C)(C)c1cc(C(=O)NCc2ccco2)ccn1 | 24501 | i | i | i | i | i
O=C(NC(=S)Nc1ccc2c(c1)OCCO2)c1ccccc1F | i | i | i | i | i | i
